# High-throughput results (PubChem)
# This is a sample that favours compounds with a hit; in the whole collection about 2% have one here.
# MCL1-BIM inh = disrupts human MCL1 binding to BIM-BH3 peptide | inhibition, % at 10.9 µM | GST-MCL1 / FITC-Bim-BH3 fluorescence polarization | Q07820 | hit rate 0.68% among 320,000;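 active = inhibition above the mean inhibition of all tested compounds plus 3 SD, set per campaign, cut at about 40% in these data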;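 note: 0% = DMSO wells and 100% = unlabeled Bim-BH3 peptide control; higher means more loss of mP so more displacement of Bim peptide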
# Target sequence (Q07820 whole entry, looked up): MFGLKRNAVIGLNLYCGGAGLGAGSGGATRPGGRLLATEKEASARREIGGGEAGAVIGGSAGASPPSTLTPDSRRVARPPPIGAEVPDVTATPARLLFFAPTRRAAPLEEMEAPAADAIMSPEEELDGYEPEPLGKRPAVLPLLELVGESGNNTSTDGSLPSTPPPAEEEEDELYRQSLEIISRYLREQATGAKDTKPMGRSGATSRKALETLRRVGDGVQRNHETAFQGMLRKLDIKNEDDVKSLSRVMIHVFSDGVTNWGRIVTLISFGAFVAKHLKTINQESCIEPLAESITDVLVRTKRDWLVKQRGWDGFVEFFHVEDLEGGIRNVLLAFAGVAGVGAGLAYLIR
# Mcl1-Bid inh = Mcl-1/Bid interaction inhibition. inhibition, % at 21.7 µM. Q07820. hit rate 0.97% among 220,000. TR-FRET Mcl-1/Bid-Dy647 peptide binding, 1536-well;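 active = compounds that cut the binding signal by more than half at the single screening dose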;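 note: His-tagged Mcl-1 with europium anti-His antibody binding Bid BH3 peptide; 0% = Mcl-1 plus peptide wells and 100% = peptide-only wells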
# Mcl-1 Bim block = inhibitors of Bim-Mcl-1 interaction, human | Bead-based flow cytometry, Bim peptide-Mcl-1 binding | inhibition, % at 10 µM | hit rate 0.1% among 190,000 | AID 1009; in the data active = inhibition above about 40%;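 note: 0% = no compound tracer wells and 100% = peptide blocker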
# Mcl1-Noxa inh = disrupts binding of human Mcl-1 to Noxa peptide; Q07820; TR-FRET Mcl-1/Noxa peptide binding, 2 h; inhibition, % at 21.7 µM; hit rate 1.5% among 220,000; AID 1022;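 active = compounds that cut the protein-peptide binding signal by more than 50% relative to plate controls in a single-dose test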;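 note: His-tagged Mcl-1 with rhodamine Noxa BH3 peptide and terbium anti-His antibody; 0% = Mcl-1 plus Noxa peptide wells and 100% = peptide-only wells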
# * hit, by the source's call; . = not tested or not shown.
SMILES,MCL1-BIM inh,Mcl1-Bid inh,Mcl-1 Bim block,Mcl1-Noxa inh
O=P(O)(C(O)c1ccccc1)C(O)c1ccccc1 (stereo unspecified),0,.,.,.
O=C(O)c1ccc2c(c1)C1C=CCC1C(c1cc3c(cc1Br)OCO3)N2 (stereo unspecified),2,-58,-1,16
CCOc1cc(N2CCOCC2)c(OCC)cc1NC(=O)CCS(=O)(=O)c1ccc(Cl)cc1,0,101*,0,19
CCSc1nnc(N2C(=O)c3ccc(C(=O)c4ccc(C(=O)O)cc4)cc3C2=O)s1,4,.,.,.
O=C(O)c1cc(-c2ccco2)nc2ccccc12,46*,-33,-3,36
Cc1cc(F)ccc1S(=O)(=O)N1CCCOC1CNC(=O)C(=O)NC1CCCC1 (stereo unspecified),0,.,.,.
CN(CC(=O)Nc1ccc(F)cc1)C(=O)CSc1nc2ncc(Cl)cc2[nH]1,0,-5,-3,67*
COc1ccc(OC)c(-c2nc(C(N)=O)c3[nH]c(=O)n(-c4ccc(F)cc4)c3n2)c1,-2,66*,1,67*
N#CCC(=O)Nc1ccc(C(=O)N2CCN(S(=O)(=O)c3ccc4ccccc4c3)CC2)cc1,-18,.,.,.
Cc1cccc(NC(=O)CSc2nnc(-c3ccco3)o2)c1C,2,-14,-1,54*
S=c1[nH]nc(-c2cc(-c3ccccc3)n[nH]2)n1/N=C/C(Br)=C/c1ccccc1,-11,-93,.,76*
O=C(C1CC(=O)N(c2ccc(Cl)cc2)C1)N1CCOCC1 (stereo unspecified),4,.,.,.
O=C(OCC(=O)N1CCN(C(=O)c2ccco2)CC1)c1cncc(Br)c1,3,.,.,.
CN(CC(=O)Nc1cccc(F)c1)C(=O)/C=C/c1cn(Cc2ccccc2)nc1-c1cccnc1,1,.,.,.
COc1ccc(OC(=O)c2ccncc2)cc1,7,99*,0,6
O=C(Cc1csc(N2CCOCC2)n1)N/N=C/c1ccc(O)c(O)c1O,.,-40,2,85*
CSc1cccc(N2CC(C(=O)N(Cc3nnc(-c4ccccc4Cl)o3)C3CC3)CC2=O)c1 (stereo unspecified),-6,.,.,.
C/C(=N\NC(=O)c1ccccc1F)c1ccc2c(c1)Nc1ccccc1S2,-20,-12,0,62*
COc1cc2[nH]c(=S)nc(NCCc3ccc(S(N)(=O)=O)cc3)c2cc1OC,11,-55,38,59*
O=C(COC(=O)c1ccccc1O)Nc1ccc(N2CCOCC2)cc1,2,.,.,.
CCOc1cc(/C=N/Nc2nc(C)cc(=O)[nH]2)ccc1O,9,.,.,.
COc1ccc(C(=O)c2sc3nc(-c4ccc(OC)cc4)ccc3c2N)cc1,-21,23,0,77*
Cc1cc2oc(C(=O)Nc3ccc(S(=O)(=O)Nc4nccs4)cc3)cc(=O)c2cc1Cl,8,26,7,62*
CC(=O)c1ccc2c(c1)C1C=CCC1C(c1ccncc1)N2 (stereo unspecified),17,-37,6,51*
CCOc1c(O)ccc(/C=C2\SC(=S)NC2=O)c1[N+](=O)[O-],12,-47,0,72*
SMILES,MCL1-BIM inh,Mcl1-Bid inh,Mcl-1 Bim block,Mcl1-Noxa inh
CC(C)(C)C(=O)NC1CCN(S(C)(=O)=O)CC1,-3,58*,-2,40
Cc1nc2cc(N3CCN(C)CC3)c(NC(=O)Cc3ccccc3)cc2c(=O)n1Cc1ccccc1,1,-42,2,27
Cc1cccc(C)c1NC(=O)CN(C)C(=O)C1CC(=O)N(c2cccc3ccccc23)C1 (stereo unspecified),-2,.,.,.
O=C(Nc1nc(-c2ccccn2)cs1)c1ccc(Cl)s1,10,-51,0,-82
CCSc1ccc(-c2nn(-c3ccccc3)cc2/C=C(/C#N)C(=O)NC)cc1,-3,-11,-7,7
O=C(N/N=C/c1cccc(F)c1)c1c(O)c2ccccc2[nH]c1=O,-5,51*,5,64*
O=C(O)C1CCCCC1C(=O)Nc1nc(-c2ccc(Cl)s2)cs1 (stereo unspecified),25,-114,1,71*
CCC(=O)Nc1ccc(C(=O)Cn2ncc(Cl)c(Cl)c2=O)cc1,6,-15,.,45
CC12CCC(C(=O)Nc3ccccc3-n3cccc3)(CC1=O)C2(C)C (stereo unspecified),7,76*,-3,-2
CCC(=O)Nc1cc2c3c(c1)CCC(=O)N3CCC2,8,.,.,.
Cc1sccc1/C=N/NC(=O)c1cccc2ccccc12,5,-10,-2,92*
O=S(=O)(CCN1CCOCC1)c1ccc(OC(F)(F)F)cc1,0,.,.,.
O=C(O)c1cccc(N2C(=O)/C(=C/c3ccc(SCc4ccc(Cl)cc4)o3)SC2=S)c1,.,84*,11,89*
CCN1CCCC1CNc1ncnc2c1[nH]c1ccc(Cl)cc12 (stereo unspecified),3,6,-2,73*
O=C(O)CCC(CNS(=O)(=O)c1ccccc1)C(F)(F)F (stereo unspecified),4,0,2,70*
CC1=C(C#N)c2nc(N)c(C#N)c(C)c2/C1=C\c1ccc(OCC(=O)O)c(Cl)c1,33,7,.,57*
COc1cccc(NC(=O)COc2ccc(C(=O)N3CCN(C)CC3)cc2)c1,4,.,.,.
COc1ccc(S(=O)(=O)Nc2ccc(O)c3ccccc23)cc1,9,-7,-10,66*
CN1C(=O)/C(=C/c2ccccc2OCc2cccc(F)c2)NC1=S,9,78*,-3,5
COC(=O)C1CCN(C(=O)CSc2nnc(-c3ccccc3)o2)CC1,1,.,.,.
COCCN(C(=O)COC(=O)CCc1c[nH]c2ccccc12)c1c(N)n(Cc2ccccc2)c(=O)[nH]c1=O,-1,.,.,.
CN(C)C(CNC(=S)Nc1ccc(F)cc1)c1cccnc1 (stereo unspecified),7,-21,-2,13
CN(C)C(=O)CN(C)S(=O)(=O)c1ccc(Cl)cc1,7,-12,0,-15
CCOC(=O)c1sc2nc3c(SCCC(=O)O)cc(C(=O)c4cc(OC)ccc4O)cn3c(=O)c2c1C,.,85*,0,87*
CC(C)NC(=O)c1sc2nc(-c3cccs3)cc(-c3cccs3)c2c1N,-7,17,2,52*
SMILES,MCL1-BIM inh,Mcl1-Bid inh,Mcl-1 Bim block,Mcl1-Noxa inh
CCOC(=O)Cc1csc(SCC(=O)Nc2sc3c(c2C(N)=O)CCC3)n1,39,-39,-1,71*
Cc1ccc(/C=C/C(=O)Nc2ccc(N(C)C)cc2)o1,10,10,2,95*
COC(=O)CCC(=O)OC1(C)C(=O)C2=CN(c3ccc(OC)cc3)C(c3ccc(OC)cc3)=CC2=C(Br)C1=O (stereo unspecified),13,.,.,.
COc1c(-c2ccc(O)c(O)c2)oc2cc(O)cc(O)c2c1=O,-5,-61,.,56*
Cc1ccc(-c2nc(N/N=C/c3cccnc3)c3ccccc3n2)cc1,1,1,-1,24
COc1ccccc1CNC(=O)CNCC1CCCO1 (stereo unspecified),1,50*,0,15
COc1cccc(CC(=O)OCC(=O)NCCc2ccc(F)cc2)c1,-19,.,.,.
COc1ccccc1NC(=O)c1cc2cc(Br)ccc2cc1O,17,-34,.,88*
CCN1C(=O)/C(=C2\SC(=S)N(NC(=O)c3ccccc3O)C2=O)c2ccccc21,31,-69,.,65*
Cc1ccc(CNC(=O)Cc2noc3ccccc23)cc1,-4,-17,0,18
Nc1ccc(C(=O)Nc2nc3ccccc3s2)cc1,7,-17,-2,6
O=c1[nH]c(CN2CCN(c3ccc(O)cc3)CC2)nc2scc(-c3ccc(Cl)cc3)c12,9,-55,11,66*
O=C(O)c1cccc(N/N=C/c2ccc(F)c(F)c2)c1,-3,-30,5,13
COc1ccc(S(=O)(=O)N(C)CC(=O)NCc2ccco2)cc1Cl,-5,.,.,.
CCOC(=O)N1CCN(CC(=O)Nc2cc(OCC)ccc2OCC)CC1,0,60*,-4,34
